Experimental data from PubChem BioAssay (Tox21).
Inconclusive results are not listed. Activity calls are given as the source filed them. Unless noted, calls come from the whole dose curve; as a rule, active = well fitted curve in the direction sought with a large enough effect in the repeat runs; inconclusive = weak or mixed curves; inactive = no such curve, though single readings can be large; an effect the other way counts as inactive or inconclusive.

How the values were obtained:
[1] = biological target: Acetylcholinesterase (Homo sapiens) (UniProt P22303); assay: Acetylcholinesterase (AChE) small molecule antagonists: fluorescence cell-based qHTS assay (AID 1347398; calls by dose curve; note: nearly all actives have a fitted effect of over 50% in size; note: potency is the fitted concentration of half-maximal effect); conditions: Potency: AChE activity
Procedure, shortened: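 Thiocholine generated from acetylthiocholine by SH-SY5Y cell AChE is detected with Thiolite Green (Ex/Em 490/520 nm) after 40 min at room temperature, following 30 min compound pretreatment at 37 C.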

[2] = biological target: Acetylcholinesterase (Homo sapiens) (UniProt P22303); assay: Acetylcholinesterase (AChE) small molecule antagonists: enzyme-based qHTS assay with human liver microsomes (AID 1347399; calls by dose curve; note: nearly all actives have a fitted effect of over 60% in size; note: potency is the fitted concentration of half-maximal effect); conditions: Potency: qHTS inhibition
Procedure, shortened: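 Recombinant human AChE (50 mU/mL in the enzyme mix) and human liver microsomes (0.25 mg/mL final) were preincubated with compound and NADPH (0.25 mg/mL final) for 30 min at 37 C. Acetylthiocholine/DTNB was then added; thiocholine was read colorimetrically after 10 min at room temperature.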

[3] = biological target: Cytochrome P450 2D6 (Homo sapiens) (UniProt P10635); assay: Cytochrome P450 Family 2 Subfamily D Member 6 (CYP2D6) small molecule antagonists: luciferase reporter qHTS assay (AID 1671196); note: nearly all actives have a fitted effect of over 50% in size; note: potency is the fitted concentration of half-maximal effect; for activity change, negative = inhibition: series mostly up to about 120 µM
Procedure, shortened: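 Read-out is luminescence from luciferin formed by CYP2D6 turnover of a proluciferin substrate, recorded as relative luminescence units. Reactions ran 1 h at room temperature after NADPH regeneration solution was added.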

[4] = biological target: Cytochrome P450 2C19 (Homo sapiens) (UniProt P33261); assay: Cytochrome P450 Family 2 Subfamily C Member 19 (CYP2C19) small molecule antagonists: luciferase reporter qHTS assay (AID 1671197); note: nearly all actives have a fitted effect of over 65% in size; note: potency is the fitted concentration of half-maximal effect; for activity change, negative = inhibition: series mostly up to about 120 µM
Procedure, shortened: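 CYP2C19 P450-Glo, 1536-well qHTS. Cpd + enzyme/proluciferin substrate 10 min RT; + NADPH regen, 37C 1 h; stop with luciferin detection reagent, 20 min RT, luminescence (RLU). Pos ctrl ketoconazole.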

[5] = biological target: Cytochrome P450 2C9 (Homo sapiens) (UniProt P11712); assay: Cytochrome P450 Family 2 Subfamily C Member 9 (CYP2C9) small molecule antagonists: luciferase reporter qHTS assay (AID 1671198); note: nearly all actives have a fitted effect of over 50% in size; note: potency is the fitted concentration of half-maximal effect; for activity change, negative = inhibition: series mostly up to about 120 µM
Procedure, shortened: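 CYP2C9 activity was measured with a P450-Glo proluciferin substrate. Enzyme–substrate mix was held with compound for 10 min at room temperature, then NADPH regeneration solution was added for 1 h at 37C. Luciferin product was read as luminescence.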

[6] = biological target: Voltage-gated inwardly rectifying potassium channel KCNH2 (Homo sapiens) (UniProt Q12809); assay: Human Ether-a-go-go-Related Gene (hERG) channel small molecule antagonists: fluorescence cell-based qHTS assay (AID 1671200);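 note: hERG-expressing U2OS cells given a thallium stimulus after FluxOR II dye loading; series mostly up to about 77 µM; nearly all actives have a fitted effect of over 50% in size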
Procedure, shortened: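 In this thallium-flux screen, overnight-cultured U2OS cells bearing the channel are dye-loaded in darkness for an hour, rested 10 min at room temperature, and then monitored kinetically at 480/540 nm for two minutes post-stimulus.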

[7] = biological target: Cytochrome P450 3A4 (Homo sapiens) (UniProt P08684); assay: Cytochrome P450 Family 3 Subfamily A Member 4 (CYP3A4) small molecule antagonists: luciferase reporter qHTS assay (AID 1671201); note: nearly all actives have a fitted effect of over 50% in size; note: potency is the fitted concentration of half-maximal effect; for activity change, negative = inhibition: series mostly up to about 120 µM
Procedure, shortened: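 CYP3A4 activity was followed with a P450-Glo proluciferin substrate. Test compounds in DMSO were preincubated 10 min; NADPH regeneration then ran 1 h, and light output was read 20 min after detection reagent.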

[8] = biological target: Cytochrome P450 1A2 (Homo sapiens) (UniProt P05177); assay: Cytochrome P450 Family 1 Subfamily A Member 2 (CYP1A2) small molecule antagonists: luciferase reporter qHTS assay (AID 1671199); note: nearly all actives have a fitted effect of over 50% in size; note: potency is the fitted concentration of half-maximal effect; for activity change, negative = inhibition: series mostly up to about 120 µM
Procedure, shortened: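 P450-Glo CYP1A2, 1536-well qHTS: enzyme/proluciferin substrate + cpd (DMSO), 10 min RT; NADPH regen, 1 h RT; detection reagent, 20 min; luminescence, RLU.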
% is set by controls: 0 for no effect and ±100 for the full control effect.

Chain of Cytochrome P450 2C19 (Homo sapiens) (P33261 whole entry, looked up): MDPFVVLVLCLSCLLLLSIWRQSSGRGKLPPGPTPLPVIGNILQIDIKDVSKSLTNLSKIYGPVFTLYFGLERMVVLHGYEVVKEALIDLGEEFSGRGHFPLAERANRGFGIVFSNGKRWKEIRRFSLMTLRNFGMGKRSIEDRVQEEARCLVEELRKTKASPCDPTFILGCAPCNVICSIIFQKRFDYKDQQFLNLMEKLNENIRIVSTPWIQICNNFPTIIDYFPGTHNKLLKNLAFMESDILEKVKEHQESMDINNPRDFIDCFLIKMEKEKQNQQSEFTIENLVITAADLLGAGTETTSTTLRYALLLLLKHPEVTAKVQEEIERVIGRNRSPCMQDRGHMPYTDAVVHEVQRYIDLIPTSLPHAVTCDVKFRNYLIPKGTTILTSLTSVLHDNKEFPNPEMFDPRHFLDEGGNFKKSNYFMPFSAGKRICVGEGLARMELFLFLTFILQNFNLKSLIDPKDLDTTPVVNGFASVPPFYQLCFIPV
Chain of Cytochrome P450 3A4 (Homo sapiens) (P08684 whole entry, looked up): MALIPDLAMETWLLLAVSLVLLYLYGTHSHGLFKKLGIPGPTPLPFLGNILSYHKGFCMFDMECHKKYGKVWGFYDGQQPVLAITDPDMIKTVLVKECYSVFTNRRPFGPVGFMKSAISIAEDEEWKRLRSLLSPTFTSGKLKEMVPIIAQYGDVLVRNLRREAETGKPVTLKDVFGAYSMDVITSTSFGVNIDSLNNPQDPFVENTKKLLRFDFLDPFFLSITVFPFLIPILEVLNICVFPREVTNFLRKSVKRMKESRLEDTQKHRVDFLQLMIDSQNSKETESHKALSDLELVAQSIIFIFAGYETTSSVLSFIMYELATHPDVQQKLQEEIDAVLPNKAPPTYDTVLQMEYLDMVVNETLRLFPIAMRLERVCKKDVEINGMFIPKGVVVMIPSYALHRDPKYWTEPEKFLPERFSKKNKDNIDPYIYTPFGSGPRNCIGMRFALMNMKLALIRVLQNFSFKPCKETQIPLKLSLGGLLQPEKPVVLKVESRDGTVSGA
Chain of Cytochrome P450 2C9 (Homo sapiens) (P11712 whole entry, looked up): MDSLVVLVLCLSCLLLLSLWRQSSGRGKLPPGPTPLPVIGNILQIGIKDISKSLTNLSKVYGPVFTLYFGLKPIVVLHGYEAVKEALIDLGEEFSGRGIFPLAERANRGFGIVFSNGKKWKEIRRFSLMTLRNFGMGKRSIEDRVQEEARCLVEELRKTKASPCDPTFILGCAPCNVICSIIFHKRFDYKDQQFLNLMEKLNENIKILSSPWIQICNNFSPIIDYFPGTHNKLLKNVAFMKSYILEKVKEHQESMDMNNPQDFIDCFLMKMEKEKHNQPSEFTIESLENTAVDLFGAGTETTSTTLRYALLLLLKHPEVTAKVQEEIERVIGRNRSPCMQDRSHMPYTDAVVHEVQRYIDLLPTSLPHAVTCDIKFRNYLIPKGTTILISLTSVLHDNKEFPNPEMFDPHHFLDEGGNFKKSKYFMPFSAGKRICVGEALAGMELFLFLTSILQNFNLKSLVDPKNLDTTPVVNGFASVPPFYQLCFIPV
Chain of Cytochrome P450 2D6 (Homo sapiens) (P10635 whole entry, looked up): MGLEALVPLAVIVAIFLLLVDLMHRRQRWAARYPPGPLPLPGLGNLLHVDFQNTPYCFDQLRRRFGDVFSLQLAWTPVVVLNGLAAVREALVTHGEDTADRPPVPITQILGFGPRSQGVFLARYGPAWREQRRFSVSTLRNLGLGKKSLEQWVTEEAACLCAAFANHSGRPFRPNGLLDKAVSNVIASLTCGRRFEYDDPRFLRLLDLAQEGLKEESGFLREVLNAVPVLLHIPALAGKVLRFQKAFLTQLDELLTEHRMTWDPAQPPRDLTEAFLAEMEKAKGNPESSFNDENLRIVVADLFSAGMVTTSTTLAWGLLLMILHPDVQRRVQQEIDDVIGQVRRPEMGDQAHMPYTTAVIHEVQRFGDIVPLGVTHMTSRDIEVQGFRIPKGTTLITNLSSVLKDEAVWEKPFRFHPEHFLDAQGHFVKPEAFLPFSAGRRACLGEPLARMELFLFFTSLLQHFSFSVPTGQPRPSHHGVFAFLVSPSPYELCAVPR
Chain of Voltage-gated inwardly rectifying potassium channel KCNH2 (Homo sapiens) (Q12809 whole entry, looked up): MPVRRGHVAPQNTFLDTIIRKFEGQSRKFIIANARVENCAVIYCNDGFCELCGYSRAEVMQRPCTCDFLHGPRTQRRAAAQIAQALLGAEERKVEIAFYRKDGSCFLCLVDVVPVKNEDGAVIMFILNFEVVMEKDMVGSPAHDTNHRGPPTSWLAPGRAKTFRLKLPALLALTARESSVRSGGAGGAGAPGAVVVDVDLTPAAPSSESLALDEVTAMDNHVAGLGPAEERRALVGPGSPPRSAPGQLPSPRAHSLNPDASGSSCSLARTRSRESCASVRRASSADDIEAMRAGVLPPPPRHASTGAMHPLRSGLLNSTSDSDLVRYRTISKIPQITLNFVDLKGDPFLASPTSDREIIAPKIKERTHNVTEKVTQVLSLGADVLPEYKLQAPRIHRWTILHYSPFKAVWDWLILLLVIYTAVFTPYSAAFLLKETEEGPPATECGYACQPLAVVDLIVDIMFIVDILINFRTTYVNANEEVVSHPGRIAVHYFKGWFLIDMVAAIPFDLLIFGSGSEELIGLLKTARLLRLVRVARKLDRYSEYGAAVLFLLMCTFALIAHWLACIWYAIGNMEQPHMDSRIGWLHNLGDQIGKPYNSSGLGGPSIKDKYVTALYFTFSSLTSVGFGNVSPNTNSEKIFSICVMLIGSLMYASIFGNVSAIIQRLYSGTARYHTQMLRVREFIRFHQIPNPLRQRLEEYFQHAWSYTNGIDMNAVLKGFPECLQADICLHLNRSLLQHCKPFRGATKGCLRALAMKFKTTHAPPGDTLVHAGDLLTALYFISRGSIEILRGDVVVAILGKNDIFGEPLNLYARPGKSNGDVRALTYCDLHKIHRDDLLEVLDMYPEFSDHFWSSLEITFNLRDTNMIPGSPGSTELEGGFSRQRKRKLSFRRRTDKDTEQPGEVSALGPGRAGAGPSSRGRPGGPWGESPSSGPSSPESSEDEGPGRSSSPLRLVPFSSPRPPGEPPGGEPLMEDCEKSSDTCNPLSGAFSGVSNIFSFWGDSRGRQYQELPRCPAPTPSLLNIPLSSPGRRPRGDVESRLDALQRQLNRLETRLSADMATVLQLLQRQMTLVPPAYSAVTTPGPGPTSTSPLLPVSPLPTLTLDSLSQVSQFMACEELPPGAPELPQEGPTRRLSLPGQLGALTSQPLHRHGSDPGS
Chain of Acetylcholinesterase (Homo sapiens) (P22303 whole entry, looked up): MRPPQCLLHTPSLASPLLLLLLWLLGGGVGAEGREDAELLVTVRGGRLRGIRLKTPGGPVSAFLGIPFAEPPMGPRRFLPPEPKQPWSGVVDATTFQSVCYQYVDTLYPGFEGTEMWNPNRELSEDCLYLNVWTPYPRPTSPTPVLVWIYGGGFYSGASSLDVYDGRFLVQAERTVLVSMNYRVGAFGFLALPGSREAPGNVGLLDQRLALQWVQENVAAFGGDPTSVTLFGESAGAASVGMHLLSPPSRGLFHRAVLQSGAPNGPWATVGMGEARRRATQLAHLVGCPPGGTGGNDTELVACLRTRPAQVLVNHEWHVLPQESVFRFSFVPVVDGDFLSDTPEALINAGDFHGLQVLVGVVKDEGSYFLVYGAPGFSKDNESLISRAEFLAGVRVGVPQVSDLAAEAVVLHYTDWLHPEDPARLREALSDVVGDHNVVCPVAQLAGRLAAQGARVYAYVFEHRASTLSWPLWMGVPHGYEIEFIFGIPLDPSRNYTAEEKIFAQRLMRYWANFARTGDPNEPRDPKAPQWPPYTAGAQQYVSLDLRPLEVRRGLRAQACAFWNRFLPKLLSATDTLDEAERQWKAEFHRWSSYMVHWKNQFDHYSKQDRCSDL
Chain of Cytochrome P450 1A2 (Homo sapiens) (P05177 whole entry, looked up): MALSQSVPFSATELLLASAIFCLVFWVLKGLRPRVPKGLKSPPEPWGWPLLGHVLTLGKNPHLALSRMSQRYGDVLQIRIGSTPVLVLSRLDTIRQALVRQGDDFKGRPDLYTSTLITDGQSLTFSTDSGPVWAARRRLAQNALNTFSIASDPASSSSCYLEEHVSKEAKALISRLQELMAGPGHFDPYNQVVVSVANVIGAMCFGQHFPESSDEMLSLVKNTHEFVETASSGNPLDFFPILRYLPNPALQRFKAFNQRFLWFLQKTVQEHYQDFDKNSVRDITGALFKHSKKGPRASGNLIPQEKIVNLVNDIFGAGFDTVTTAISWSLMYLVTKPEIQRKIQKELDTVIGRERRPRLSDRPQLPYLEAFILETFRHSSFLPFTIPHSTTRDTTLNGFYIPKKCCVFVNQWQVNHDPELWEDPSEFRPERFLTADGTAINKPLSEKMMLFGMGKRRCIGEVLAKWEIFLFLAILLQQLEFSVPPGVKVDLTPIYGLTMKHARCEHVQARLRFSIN

ClCC(Br)CBr (configuration not stated)
inactive: Potency [1] | Potency [2] | Potency [3] | Potency [4] | Potency [5] | Potency [6]

O=C(NC(=O)c1c(F)cccc1F)Nc1ccc(OC(F)(F)C(F)OC(F)(F)F)c(Cl)c1 (configuration not stated)
inactive: Potency [1] | Potency [2] | Potency [3] | Potency [4] | Potency [6] | Potency [7]
active: Potency [5] 19.5 µM

Cn1sc(Cl)cc1=O
inactive: Potency [1] | Potency [2] | Potency [3] | Potency [4] | Potency [6] | Potency [7]
active: Potency [5] 71 µM

CCOc1ccc(C(C)(C)COCc2cccc(Oc3ccccc3)c2)cc1
active: Potency [3] 35.6 µM | Potency [4] 17.8 µM | Potency [5] 6.33 µM
inactive: Potency [1] | Potency [2] | Potency [6] | Potency [7]

Cc1ccc2ccccc2c1
inactive: Potency [1] | Potency [2] | Potency [3] | Potency [4] | Potency [5] | Potency [6] | Potency [7]

CC(=O)CCC(C)=O
inactive: Potency [1] | Potency [2] | Potency [3] | Potency [4] | Potency [5] | Potency [8] | Potency [6] | Potency [7]

O=S(=O)(O)C(F)(F)C(F)(F)C(F)(F)C(F)(F)F
inactive: Potency [1] | Potency [2] | Potency [6]
active: Potency [3] 59.8 µM | Potency [4] 33.6 µM | Potency [5] 17.9 µM

NC(=O)C(Cl)(Cl)Cl
inactive: Potency [1] | Potency [2] | Potency [3] | Potency [4] | Potency [5] | Potency [6] | Potency [7]

CC/C(=N\OC/C=C/Cl)C1=C(O)CC(C2CCOCC2)CC1=O (configuration not stated)
active: Potency [4] 70.9 µM | Potency [5] 31.7 µM
inactive: Potency [1] | Potency [2] | Potency [3] | Potency [6]

O=C(C(Cl)(Cl)Cl)C(Cl)(Cl)Cl
active: Potency [3] 36.3 µM
inactive: Potency [1] | Potency [2] | Potency [4] | Potency [5] | Potency [6]

NC(=O)CI
active: Potency [3] 63.8 µM | Potency [4] 80.4 µM | Potency [5] 63.8 µM | Potency [8] 35.9 µM
inactive: Potency [1] | Potency [2] | Potency [6] | Potency [7]

Sc1ccccc1Cl
inactive: Potency [1] | Potency [2] | Potency [3] | Potency [4] | Potency [5] | Potency [8] | Potency [6] | Potency [7]

c1ccoc1
inactive: Potency [1] | Potency [2] | Potency [3] | Potency [4] | Potency [5] | Potency [8] | Potency [6] | Potency [7]

CCOP(=S)(OCC)SCn1nnc2ccccc2c1=O
inactive: Potency [6]
active: Potency [1] 5.64 µM | Potency [2] 0.252 µM | Potency [3] 35.6 µM | Potency [4] 0.356 µM | Potency [5] 0.633 µM | Potency [8] 35.6 µM | Potency [7] 1.59 µM

CC(Cl)Cl
inactive: Potency [1] | Potency [2] | Potency [3] | Potency [4] | Potency [5] | Potency [6]

O=C=Nc1ccc(Cl)cc1
active: Potency [4] 2 µM | Potency [5] 7.96 µM
inactive: Potency [1] | Potency [2] | Potency [3] | Potency [6] | Potency [7]

CCN(C)N=O
inactive: Potency [1] | Potency [2] | Potency [3] | Potency [4] | Potency [5] | Potency [6] | Potency [7]

C=CC(=O)NCNC(=O)C=C
inactive: Potency [1] | Potency [2] | Potency [4] | Potency [6] | Potency [7]
active: Potency [3] 3.56 µM | Potency [8] 46.5 µM

CO[C@@H]1[C@H](OC(=O)NC(=O)CCl)CC[C@]2(CO2)[C@H]1[C@@]1(C)O[C@@H]1CC=C(C)C
inactive: activity change, negative = inhibition [1] -0.397% [at 23.8 µM] | activity change, negative = inhibition [2] -0.551% [at 23.6 µM] | activity change, negative = inhibition [3] -6.64% [at 23.6 µM] | activity change, negative = inhibition [6] 7.85% [at 15.8 µM]
active: Potency [4] 21.8 µM

C=CC(=O)OCCCCO
inactive: Potency [1] | Potency [2] | Potency [3] | Potency [4] | Potency [5] | Potency [6] | Potency [7]

O=C(CBr)OCc1ccccc1
active: Potency [5] 35.6 µM
inactive: Potency [1] | Potency [2] | Potency [3] | Potency [8] | Potency [6] | Potency [7]

COC(=O)C(Cl)C(=O)OC
inactive: Potency [1] | Potency [2] | Potency [3] | Potency [5] | Potency [8] | Potency [6] | Potency [7]

C=CC(=O)OCC(C)C
inactive: Potency [1] | Potency [2] | Potency [3] | Potency [4] | Potency [5] | Potency [6] | Potency [7]

O=Cc1ccc2c(c1)OCO2
inactive: Potency [1] | Potency [2] | Potency [3] | Potency [4] | Potency [6] | Potency [7]
active: Potency [8] 31.3 µM

C/C=C/C=O
active: Potency [4] 34 µM
inactive: Potency [1] | Potency [2] | Potency [3] | Potency [6] | Potency [7]

O=C(O)COc1ccc(Cl)cc1
inactive: Potency [1] | Potency [2] | Potency [3] | Potency [4] | Potency [5] | Potency [6] | Potency [7]

CCOC(=O)CBr
inactive: Potency [1] | Potency [2] | Potency [6]
active: Potency [3] 40.1 µM | Potency [4] 40.1 µM | Potency [8] 63.6 µM

C=CCOC(C)=O
active: Potency [4] 70 µM | Potency [5] 55.6 µM
inactive: Potency [1] | Potency [2] | Potency [3] | Potency [6] | Potency [7]
